# Source: the supplement of paper PMC8728848
# Shown is part of a subset that was picked to be rich in the strongest signals.
# B1: CM2 (Cordyceps militaris) (protein)
# chain: MEIAEQNVGKSCAIVNLIPPKEGSNIWTAKQVTIARNLPPNRGTGRHQIDWSFGPVKVTGYVDTTNWEIGVTVSIMGIDLGTVYGNLRDGVVLNVDLFLAKGQVRFYLKNGNEVWVHLSVEIRFDGKFEGDYKIITV
# Experiments:
# Assay in all cases: glycan array binding signal (z-score within array); higher = stronger binding
# Details in all cases: glycan notation: IUPAC condensed, linker removed
# [1] = biological target: Fuc(a1-2)Gal(b1-3)GalNAc(b1-4)[Neu5Ac(a2-3)]Gal(b1-4)Glc
# Outline: (§1)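 From the Consortium for Functional Glycomics database, 3228 arrays were curated, keeping only those whose protein sequence was available. Binding is given as a within-array Z-score averaged across arrays sharing a protein sequence and across linkers. Negative Z-scores can be read as non-binding.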
# Fuc(a1-2)Gal(b1-4)Glc6S = biological target: Fuc(a1-2)Gal(b1-4)Glc6S
# Outline: as §1
# [2] = biological target: Fuc(a1-2)[Gal(a1-3)]Gal(b1-4)[Fuc(a1-3)]GlcNAc
# Outline: as §1
# [3] = biological target: Fuc(a1-2)[GalNAc(a1-3)]Gal(b1-3)GlcNAc
# Outline: as §1
# [4] = biological target: Fuc(a1-2)[GalNAc(a1-3)]Gal(b1-3)GlcNAc(b1-3)GalNAc
# Outline: as §1
# [5] = biological target: Fuc(a1-2)[GalNAc(a1-3)]Gal(b1-4)GlcNAc(b1-2)Man(a1-3)[Fuc(a1-2)[GalNAc(a1-3)]Gal(b1-4)GlcNAc(b1-2)Man(a1-6)]Man(b1-4)GlcNAc(b1-4)[Fuc(a1-6)]GlcNAc
# Outline: as §1
# [6] = biological target: Fuc(a1-3)[Gal(b1-4)]GlcNAc
# Outline: as §1
# [7] = biological target: Gal(a1-3)Gal(b1-3)GlcNAc(b1-2)Man(a1-3)[Gal(a1-3)Gal(b1-3)GlcNAc(b1-2)Man(a1-6)]Man(b1-4)GlcNAc(b1-4)GlcNAc
# Outline: as §1
# [8] = biological target: Gal(a1-3)Gal(b1-4)GlcNAc(b1-6)GalNAc
# Outline: as §1
# [9] = biological target: Gal(b1-3)GlcNAc(b1-3)Gal(b1-4)GlcNAc(b1-2)[Gal(b1-3)GlcNAc(b1-3)Gal(b1-4)GlcNAc(b1-6)]Man(a1-6)[Gal(b1-3)GlcNAc(b1-3)Gal(b1-4)GlcNAc(b1-2)Man(a1-3)]Man(b1-4)GlcNAc(b1-4)[Fuc(a1-6)]GlcNAc
# Outline: as §1
# [10] = biological target: Gal(b1-3)[Fuc(a1-4)]GlcNAc(b1-6)GalNAc
# Outline: as §1
# [11] = biological target: Gal(b1-3)[Neu5Ac(b2-6)]GalNAc
# Outline: as §1
# [12] = biological target: Gal(b1-4)GlcNAc(b1-2)Man(a1-3)[Gal(b1-4)GlcNAc(b1-2)Man(a1-6)]Man(b1-4)GlcNAc(b1-4)GlcNAc
# Outline: as §1
# [13] = biological target: Gal(b1-4)GlcNAc(b1-3)Gal(b1-4)GlcNAc(b1-2)[Gal(b1-4)GlcNAc(b1-3)Gal(b1-4)GlcNAc(b1-6)]Man(a1-6)[Gal(b1-4)GlcNAc(b1-3)Gal(b1-4)GlcNAc(b1-2)Man(a1-3)]Man(b1-4)GlcNAc(b1-4)[Fuc(a1-6)]GlcNAc
# Outline: as §1
# [14] = biological target: Gal(b1-4)GlcNAc(b1-3)Gal(b1-4)GlcNAc(b1-3)Gal(b1-4)GlcNAc(b1-2)Man(a1-3)[Gal(b1-4)GlcNAc(b1-3)Gal(b1-4)GlcNAc(b1-3)Gal(b1-4)GlcNAc(b1-2)Man(a1-6)]Man(b1-4)GlcNAc(b1-4)[Fuc(a1-6)]GlcNAc
# Outline: as §1
# [15] = biological target: Gal(b1-4)GlcNAc(b1-3)Gal(b1-4)GlcNAc(b1-3)Gal(b1-4)GlcNAc(b1-3)Gal(b1-4)GlcNAc(b1-2)[Gal(b1-4)GlcNAc(b1-3)Gal(b1-4)GlcNAc(b1-3)Gal(b1-4)GlcNAc(b1-3)Gal(b1-4)GlcNAc(b1-6)]Man(a1-6)[Gal(b1-4)GlcNAc(b1-3)Gal(b1-4)GlcNAc(b1-3)Gal(b1-4)GlcNAc(b1-3)Gal(b1-4)GlcNAc(b1-2)Man(a1-3)]Man(b1-4)GlcNAc(b1-4)[Fuc(a1-6)]GlcNAc
# Outline: as §1
# Gal3S(b1-3)GlcNAc = biological target: Gal3S(b1-3)GlcNAc
# Outline: as §1
# Gal3S6S(b1-4)GlcNAc6S = biological target: Gal3S6S(b1-4)GlcNAc6S
# Outline: as §1
# Gal6S(b1-3)GlcNAc = biological target: Gal6S(b1-3)GlcNAc
# Outline: as §1
# [16] = biological target: GlcA3S(b1-3)Gal(b1-4)GlcNAc(b1-3)Gal(b1-4)Glc
# Outline: as §1
# [17] = biological target: GlcNAc(b1-3)Gal(b1-4)GlcNAc(b1-2)Man(a1-3)[GlcNAc(b1-3)Gal(b1-4)GlcNAc(b1-2)Man(a1-6)]Man(b1-4)GlcNAc(b1-4)[Fuc(a1-6)]GlcNAc
# Outline: as §1
# [18] = biological target: GlcNAc(b1-3)Gal(b1-4)GlcNAc(b1-3)Gal(b1-4)GlcNAc(b1-2)[GlcNAc(b1-3)Gal(b1-4)GlcNAc(b1-3)Gal(b1-4)GlcNAc(b1-6)]Man(a1-6)[GlcNAc(b1-3)Gal(b1-4)GlcNAc(b1-3)Gal(b1-4)GlcNAc(b1-2)Man(a1-3)]Man(b1-4)GlcNAc(b1-4)[Fuc(a1-6)]GlcNAc
# Outline: as §1
# [19] = biological target: GlcNAc(b1-3)Gal(b1-4)GlcNAc(b1-3)Gal(b1-4)GlcNAc(b1-3)Gal(b1-4)GlcNAc(b1-2)Man(a1-3)[GlcNAc(b1-3)Gal(b1-4)GlcNAc(b1-3)Gal(b1-4)GlcNAc(b1-3)Gal(b1-4)GlcNAc(b1-2)Man(a1-6)]Man(b1-4)GlcNAc(b1-4)GlcNAc
# Outline: as §1
# GlcNAc(b1-3)GalNAc = biological target: GlcNAc(b1-3)GalNAc
# Outline: as §1
# [20] = biological target: Kdn(a2-3)Gal(b1-4)[Fuc(a1-3)]GlcNAc
# Outline: as §1
# [21] = biological target: Man(a1-2)Man(a1-3)[Man(a1-2)Man(a1-6)]Man(a1-6)[Man(a1-2)Man(a1-2)Man(a1-3)]Man
# Outline: as §1
# [22] = biological target: Man(a1-3)[Man(a1-6)]Man(a1-6)[Man(a1-2)Man(a1-3)]Man(b1-4)GlcNAc(b1-4)GlcNAc
# Outline: as §1
# [23] = biological target: Neu5Ac(a2-3)Gal(b1-3)GlcNAc(b1-2)Man(a1-3)[GlcNAc(b1-4)][Neu5Ac(a2-3)Gal(b1-3)GlcNAc(b1-2)Man(a1-6)]Man(b1-4)GlcNAc(b1-4)GlcNAc
# Outline: as §1
# [24] = biological target: Neu5Ac(a2-3)Gal(b1-3)]Neu5Ac(a2-3)Gal(b1-4)]GlcNAc
# Outline: as §1
# [25] = biological target: Neu5Ac(a2-3)Gal(b1-4)GlcNAc(b1-2)Man(a1-3)[Neu5Ac(a2-6)Gal(b1-4)GlcNAc(b1-2)Man(a1-6)]Man(b1-4)GlcNAc(b1-4)GlcNAc
# Outline: as §1
binder,measurement,setting,value
B1,glycan array binding signal (z-score),[1],0.28
same,glycan array binding signal (z-score),Fuc(a1-2)Gal(b1-4)Glc6S,-0.639
same,glycan array binding signal (z-score),[2],1.81
same,glycan array binding signal (z-score),[3],1.61
same,glycan array binding signal (z-score),[4],1.29
same,glycan array binding signal (z-score),[5],0.394
same,glycan array binding signal (z-score),[6],0.057
same,glycan array binding signal (z-score),[7],-0.635
same,glycan array binding signal (z-score),[8],-0.847
same,glycan array binding signal (z-score),[9],0.677
same,glycan array binding signal (z-score),[10],0.038
same,glycan array binding signal (z-score),[11],0.422
same,glycan array binding signal (z-score),[12],-1.28
same,glycan array binding signal (z-score),[13],2.29
same,glycan array binding signal (z-score),[14],3.05
same,glycan array binding signal (z-score),[15],1.2
same,glycan array binding signal (z-score),Gal3S(b1-3)GlcNAc,0.015
same,glycan array binding signal (z-score),Gal3S6S(b1-4)GlcNAc6S,3.73
same,glycan array binding signal (z-score),Gal6S(b1-3)GlcNAc,-0.595
same,glycan array binding signal (z-score),[16],0.06
same,glycan array binding signal (z-score),[17],2.3
same,glycan array binding signal (z-score),[18],3.55
same,glycan array binding signal (z-score),[19],-0.287
same,glycan array binding signal (z-score),GlcNAc(b1-3)GalNAc,-0.452
same,glycan array binding signal (z-score),[20],0.801
same,glycan array binding signal (z-score),[21],2.53
same,glycan array binding signal (z-score),[22],2.43
same,glycan array binding signal (z-score),[23],1.74
same,glycan array binding signal (z-score),[24],3.98
same,glycan array binding signal (z-score),[25],0.37
